Data taken from PubChem BioAssay (Tox21).
Records with an inconclusive call do not appear. Activity calls are given as the source filed them. Unless noted, the call rests on the fitted dose curve; in most records, active means well fitted curve in the direction sought with a large enough effect in the repeat runs; inconclusive means weak or mixed curves; inactive means no such curve, though single readings can be large; an effect the other way counts as inactive or inconclusive.

Experiments:
[1] = qHTS assay to identify small molecule agonists of the vitamin D receptor (VDR) signaling pathway - cell viability counter screen (AID 743224); further: on the % scale 0 is the no-effect control and ±100 the full control effect; nearly all actives have a fitted effect of over 50% in size
Method in brief: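 VDR-bla cells were preincubated 4 h at 37C/5% CO2, then exposed to compounds for 16 h. After the 2 h room-temperature bla FRET read, CellTiter-Glo was added to the same wells and luminescence read after 30 min.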

[2] = qHTS assay to identify small molecule antagonists of the vitamin D receptor (VDR) signaling pathway - cell viability counter screen (AID 743225); further: on the % scale 0 is the no-effect control and ±100 the full control effect; nearly all actives have a fitted effect of over 50% in size
Method in brief: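 Compounds were pinned onto VDR-bla HEK 293T cells together with 1-alpha,25-dihydroxyvitamin D3 at 3 nM final. After 16 h at 37C and 5% CO2 plus the reporter readout, cell viability was measured by CellTiter-Glo luminescence (30 min, room temperature).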

[3] = qHTS assay to identify small molecule agonists of the NFkB signaling pathway (AID 1159509; active means well fitted curve in the direction sought with a large enough effect in the signal ratio in the repeat runs, not every such curve was filed as active; the % refers to the signal ratio; further: on the % scale 0 is the no-effect control and ±100 the full control effect)
Method in brief: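 ME-180 NFkB-bla, 2,000 cells/well, overnight plating; cpd pinned in DMSO, 5 h 37 C; B/G FRET substrate 1.5 h RT; ex 405, em 460/530 nm.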

[4] = qHTS assay to identify small molecule agonists of the NFkB signaling pathway - cell viability counter screen (AID 1159515; calls by dose curve; further: on the % scale 0 is the no-effect control and ±100 the full control effect; nearly all actives have a fitted effect of over 55% in size)
Method in brief: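 NFkB-bla ME-180 cells, 2,000/well, were plated overnight at 37 C, 5% CO2, then exposed to compounds in DMSO for 5 hr. After the bla FRET read, CellTiter-Glo was added to the same wells; luminescence was read after 30 min at room temperature.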

[5] = qHTS assay to identify small molecule agonists of the endoplasmic reticulum stress response signaling pathway (AID 1159516; active means well fitted activation curve with a large enough effect in the signal ratio in the repeat runs, not every such curve was filed as active; the % refers to the signal ratio; further: on the % scale 0 is the no-effect control and ±100 the full control effect)
Method in brief: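 CellSensor ESRE-bla HeLa cells, carrying a beta-lactamase reporter driven by the ER stress response element, were plated overnight and exposed to compounds for 5 hr at 37 C. Reporter activity was read as FRET substrate fluorescence after 2 hr at room temperature.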

[6] = qHTS assay to identify small molecule agonists of the endoplasmic reticulum stress response signaling pathway - cell viability counter screen (AID 1159517; calls by dose curve; further: on the % scale 0 is the no-effect control and ±100 the full control effect; nearly all actives have a fitted effect of over 50% in size)
Method in brief: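 HeLa cells carrying an ESRE-driven beta-lactamase reporter receive compound for 5 hr at 37 C. Cell viability is then gauged with CellTiter-Glo by luminescence, 30 min at room temperature.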

[7] = qHTS assay to identify small molecule antagonists of the retinoid-related orphan receptor gamma (ROR-gamma) signaling pathway - cell viability counter screen (AID 1159520); further: on the % scale 0 is the no-effect control and ±100 the full control effect; nearly all actives have a fitted effect of over 50% in size
Method in brief: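 Cytotoxicity was read from cellular ATP (CellTiter-Glo luminescence) after 16 hr at 37 C with 1 uM doxycycline induction. The inducer was added 2 hr after compound transfer to Tet-on ROR gamma CHO cells.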

[8] = target: Nuclear receptor ROR-gamma (Homo sapiens) (UniProt P51449); test: qHTS assay to identify small molecule antagonists of the retinoid-related orphan receptor gamma (ROR-gamma) signaling pathway (AID 1159521)
Method in brief: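 Test compounds were applied to Tet-on RORγ CHO cells 2 h ahead of doxycycline hyclate (1 uM final). Luciferase reporter activity was quantified by luminescence after 16 h at 37 C and 5% CO2.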

[9] = qHTS assay to identify small molecule agonists of the AP-1 signaling pathway - cell viability counter screen (AID 1159525; calls by dose curve; further: nearly all actives have a fitted effect of over 55% in size)
Method in brief: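 Luminescent ATP readout (Cell Titer Glo, 30 min RT), normalised to DMSO and tetra n-octyl ammonium bromide controls. Cells were ME-180 AP-1-bla in 0.5% dialyzed FBS Opti-MEM, with a 5 h, 37 °C compound exposure.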

[10] = qHTS assay to identify small molecule agonists of the AP-1 signaling pathway (AID 1159526; calls by dose curve; further: on the % scale 0 is the no-effect control and ±100 the full control effect)
[11] = target: Retinoic acid receptor RXR-alpha (Homo sapiens) (UniProt P19793); test: qHTS assay to identify small molecule agonists of the RXR signaling pathway (AID 1159527; calls by dose curve; further: nearly all actives have a fitted effect of over 35% in size; further: potency means the concentration at half of the fitted maximal effect)
Chain of Retinoic acid receptor RXR-alpha (Homo sapiens) (P19793 whole entry, looked up): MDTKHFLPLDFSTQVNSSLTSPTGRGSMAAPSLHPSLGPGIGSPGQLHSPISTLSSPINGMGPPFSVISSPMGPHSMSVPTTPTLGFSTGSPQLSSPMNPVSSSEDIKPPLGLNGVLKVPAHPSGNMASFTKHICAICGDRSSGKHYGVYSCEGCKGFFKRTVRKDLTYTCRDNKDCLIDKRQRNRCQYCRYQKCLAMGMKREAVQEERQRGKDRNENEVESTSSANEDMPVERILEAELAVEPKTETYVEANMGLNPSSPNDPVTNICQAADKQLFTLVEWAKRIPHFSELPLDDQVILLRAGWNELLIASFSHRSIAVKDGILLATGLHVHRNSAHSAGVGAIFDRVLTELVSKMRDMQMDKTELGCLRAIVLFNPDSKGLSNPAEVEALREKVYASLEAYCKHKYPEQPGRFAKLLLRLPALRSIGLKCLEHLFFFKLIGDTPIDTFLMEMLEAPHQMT
Method in brief: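 Using 9-cis retinoic acid as the reference agonist, chemicals were tested in HEK 293T cells […] for 16 hr; substrate loading lasted 2 hr at room temperature.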

[12] = qHTS assay to identify small molecule antagonists of the retinoid acid receptor (RAR) signaling pathway - cell viability counter screen (AID 1159551); further: on the % scale 0 is the no-effect control and ±100 the full control effect; nearly all actives have a fitted effect of over 35% in size
Method in brief: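 C3RL4 cells were seeded overnight at 37 C, then treated with compounds plus 1 uM (final) retinol for 6 h at 37 C. Viability was read as ATP by CellTiter-Glo luminescence after 30 min at room temperature.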

[13] = qHTS assay to identify small molecule antagonists of the retinoic acid receptor (RAR) signaling pathway (AID 1159552)
Method in brief: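 Test chemicals and DMSO controls were pin-transferred onto C3RL4 cells a day after seeding; retinol (1 uM final) followed at once. Luminescent reporter output was quantified after 6 hr of co-incubation and 30 min with detection reagent.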

[14] = qHTS assay to identify small molecule agonists of the retinoic acid receptor (RAR) signaling pathway (AID 1159553); conditions: C3RL4 RARE luciferase reporter, agonist, 6 h; activation: at 73.3 µM (top of the series); further: on the % scale 0 is the no-effect control and ±100 the full control effect
Method in brief: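 C3RL4 cells carrying a RARE luciferase reporter were plated overnight at 37 C, then exposed to compounds in DMSO for 6 hr at 37 C and 5% CO2. Luminescence was read 30 min after luciferase reagent addition at room temperature.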

[15] = qHTS assay to identify small molecule antagonists of the estrogen related receptor (ERR) signaling pathway from Tox21 library - cell viability counter screen (AID 1224834); further: on the % scale 0 is the no-effect control and ±100 the full control effect; nearly all actives have a fitted effect of over 30% in size
Method in brief: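 ERR reporter cells were plated 6 h before compound addition, then exposed to test compounds in DMSO for 17.5 h at 37 C. Viability was read as CellTiter-Fluor fluorescence after a 30-minute incubation at 37 C.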

[16] = target: Luciferin 4-monooxygenase (Photinus pyralis) (UniProt P08659); test: qHTS assay to identify small molecule inhibitors of firefly luciferase (AID 1224835); further: on the % scale 0 is the no-effect control and ±100 the full control effect; nearly all actives have a fitted effect of over 25% in size
Chain of Luciferin 4-monooxygenase (Photinus pyralis) (P08659 whole entry, looked up): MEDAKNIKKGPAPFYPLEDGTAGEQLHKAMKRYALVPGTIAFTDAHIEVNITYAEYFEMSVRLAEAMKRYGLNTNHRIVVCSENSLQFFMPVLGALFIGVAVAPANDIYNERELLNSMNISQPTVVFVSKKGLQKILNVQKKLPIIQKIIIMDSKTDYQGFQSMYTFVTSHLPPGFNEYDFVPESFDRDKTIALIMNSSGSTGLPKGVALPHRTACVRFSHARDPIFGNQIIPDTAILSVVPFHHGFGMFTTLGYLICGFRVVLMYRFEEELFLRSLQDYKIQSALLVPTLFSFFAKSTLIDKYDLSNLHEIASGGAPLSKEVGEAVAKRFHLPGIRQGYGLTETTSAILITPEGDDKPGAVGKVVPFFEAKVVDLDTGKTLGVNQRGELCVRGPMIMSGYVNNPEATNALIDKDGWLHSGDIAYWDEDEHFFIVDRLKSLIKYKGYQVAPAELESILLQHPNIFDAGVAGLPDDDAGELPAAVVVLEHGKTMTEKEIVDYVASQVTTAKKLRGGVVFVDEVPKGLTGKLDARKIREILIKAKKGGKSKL
Method in brief: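 Inhibition of purified Photinus luciferase is measured by luminescence. Substrate levels (D-luciferin, ATP) sit at their KM values. Each compound is tested in a concentration series.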

[17] = qHTS assay to identify small molecule antagonists of the constitutive androstane receptor (CAR) signaling pathway - cell viability counter screen (AID 1224837); further: on the % scale 0 is the no-effect control and ±100 the full control effect; nearly all actives have a fitted effect of over 45% in size
Method in brief: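 HepG2 cells stably expressing hCAR and a CYP2B6-2.2kb reporter were plated and pre-incubated 4 hr at 37 C/5% CO2, then given compounds at 15 concentrations plus 50 nM CITCO (final). After 23 hr, viability was read by CellTiter-Fluor fluorescence.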

[18] = qHTS assay to identify small molecule agonists of the RXR signaling pathway - cell viability counter screen (AID 1159529)
Method in brief: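 Compounds dissolved in DMSO were pinned onto HEK 293T cells carrying a beta-lactamase reporter under RXR-alpha control and incubated 16 hr. Cytotoxicity was then quantified by CellTiter-Glo luminescence.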

[19] = qHTS assay to identify small molecule agonists of the constitutive androstane receptor (CAR) signaling pathway - cell viability counter screen (AID 1224836); further: on the % scale 0 is the no-effect control and ±100 the full control effect; nearly all actives have a fitted effect of over 45% in size
Method in brief: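 23 h treatment, 37 C, 5% CO2. Cell line: HepG2 stably expressing hCAR with a CYP2B6-2.2kb construct. Co-treatment: PK11195, 0.75 uM final. Read-out: CellTiter-Fluor fluorescence intensity.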

[20] = target: Nuclear receptor subfamily 1 group I member 3 (Homo sapiens) (UniProt Q14994); test: qHTS assay to identify small molecule antagonists of the constitutive androstane receptor (CAR) signaling pathway (AID 1224838); further: on the % scale 0 is the no-effect control and ±100 the full control effect; nearly all actives have a fitted effect of over 40% in size
Chain of Nuclear receptor subfamily 1 group I member 3 (Homo sapiens) (Q14994 whole entry, looked up): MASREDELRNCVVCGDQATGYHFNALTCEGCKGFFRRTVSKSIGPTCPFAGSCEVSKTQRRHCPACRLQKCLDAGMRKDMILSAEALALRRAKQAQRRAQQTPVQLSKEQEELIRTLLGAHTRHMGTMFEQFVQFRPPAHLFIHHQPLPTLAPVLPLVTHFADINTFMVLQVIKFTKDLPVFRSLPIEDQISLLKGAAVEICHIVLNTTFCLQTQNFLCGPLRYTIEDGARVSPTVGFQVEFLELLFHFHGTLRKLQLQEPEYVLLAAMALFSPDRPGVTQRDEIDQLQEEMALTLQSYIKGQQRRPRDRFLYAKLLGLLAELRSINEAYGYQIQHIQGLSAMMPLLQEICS
Method in brief: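 HepG2 cells stably co-transfected with hCAR and a CYP2B6-2.2kb luciferase reporter were seeded 4 h before compound addition at 15 concentrations. Cells were stimulated with 50 nM CITCO (final) for 24 h at 37 C; luciferase luminescence was then read.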

CCCCCC1CCCC(=O)O1 (stereo not given)
inactive: outcome [1] | outcome [2] | outcome [3] | outcome [4] | outcome [5] | outcome [6] | outcome [7] | outcome [8] | outcome [9] | outcome [10] | Potency [11] | outcome [12] | Potency [13] | Potency [14] | Potency [15] | Potency [16] | Potency [17]

CC(C)CCCC(C)CC=O (stereo not given)
inactive: outcome [1] | outcome [2] | outcome [3] | outcome [4] | outcome [5] | outcome [6] | outcome [7] | outcome [9] | outcome [10] | Potency [11] | outcome [18] | outcome [12] | Potency [13] | Potency [14] | Potency [15] | Potency [16] | outcome [19] | Potency [17]

O=CO
inactive: activity change, negative = cytotoxicity [1] -15.6% [at 5.95 µM] | viability change, negative = cytotoxic [2] 3.57% [at 6.95 µM] | activation [3] -0.32% [at 6.95 µM] | activity, negative = cytotoxic [4] -18.4% [at 6.95 µM] | activation [5] -2.58% [at 6.95 µM] | activity change, negative = cytotoxicity [6] -1.24% [at 6.95 µM] | activity, negative = cytotoxicity [7] 0.77% [at 8.39 µM] | activity change, negative = inhibition [8] 22.1% [at 8.39 µM] | viability change, negative = cytotoxic [9] 1.49% [at 6.97 µM] | activation [10] 1.24% [at 6.97 µM] | activation [11] 1.02% [at 6.98 µM] | activity change, negative = cytotoxicity [18] 0.323% [at 6.97 µM] | activity change, negative = cytotoxicity [12] 2.98% [at 8.39 µM] | activity, negative = inhibition [13] -7.08% [at 8.39 µM] | activation [14] -3.33% [at 8.36 µM] | viability change, negative = cytotoxic [19] 2.87% [at 8.39 µM] | activity change, negative = cytotoxicity [17] -0.437% [at 8.39 µM] | activity, negative = inhibition [20] -2.01% [at 8.39 µM]

CC(=O)OC[C@H]1O[C@@H](OC(C)=O)[C@H](OC(C)=O)[C@@H]1OC(C)=O
inactive: outcome [1] | outcome [2] | outcome [3] | outcome [4] | outcome [5] | outcome [6] | outcome [7] | outcome [9] | outcome [10] | Potency [11] | outcome [18] | outcome [12] | Potency [13] | Potency [14] | Potency [15] | Potency [16] | outcome [19] | Potency [17]

CCC(CO)CO
inactive: outcome [1] | outcome [2] | outcome [3] | outcome [4] | outcome [5] | outcome [6] | outcome [7] | outcome [9] | outcome [10] | Potency [11] | outcome [18] | outcome [12] | Potency [13] | Potency [14] | Potency [15] | Potency [16] | outcome [19] | Potency [17]

CC(C)(c1ccc(Oc2ccc3c(c2)C(=O)OC3=O)cc1)c1ccc(Oc2ccc3c(c2)C(=O)OC3=O)cc1
inactive: outcome [2] | outcome [3] | outcome [4] | outcome [5] | outcome [6] | outcome [7] | outcome [9] | outcome [10] | outcome [18] | outcome [12] | Potency [13] | Potency [14] | Potency [15] | outcome [19] | Potency [17] | Potency [20]
active: Potency [11] 13.7 µM

CC(=O)OCCCc1ccccc1
inactive: outcome [2] | outcome [3] | outcome [4] | outcome [5] | outcome [6] | outcome [7] | outcome [9] | outcome [10] | Potency [11] | outcome [18] | outcome [12] | Potency [13] | Potency [14] | Potency [15] | Potency [16] | Potency [17]

CCCC(C)CC (stereo not given)
inactive: outcome [1] | outcome [2] | outcome [3] | outcome [4] | outcome [5] | outcome [6] | outcome [7] | outcome [8] | outcome [9] | outcome [10] | Potency [11] | outcome [12] | Potency [13] | Potency [14] | Potency [15] | Potency [16] | outcome [19] | Potency [17]
